The nature of assay [1]: qHTS assay to identify small molecule agonists of the hypoxia (HIF-1) signaling pathway - cell viability counter screen (AID 1224844; calls by dose curve; also: nearly all actives have a fitted effect of over 50% in size; also: potency is read from the fitted curve at half-maximal effect). In outline: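 Cytotoxicity measured by CellTiter-Glo ATP luminescence in the wells also read for beta-lactamase signal. Cells were HRE-bla ME-180 (2,000/well, 0.5% dialyzed FBS), exposed to compounds for 17 h at 37C.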
(Quantitative high-throughput screening tests each substance at several concentrations.)

Assay [2] can be described thus: qHTS assay to identify small molecule agonists of H2AX (AID 1224845; active = well fitted activation curve with a large enough effect in the signal ratio in the repeat runs, not every such curve was filed as active; the % refers to the signal ratio; also: % is scaled to controls: 0 for no effect and ±100 for the full control effect). The method, boiled down:
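Wild-type CHO-K1 cells plated overnight, then exposed 3 hr at 37C to compounds at 15 concentrations (0.76% DMSO). Lysed, then HTRF anti-pH2AX(S139)-cryptate/anti-H2AX-d2 detection after 24 hr at room temperature; emissions 665 and 620 nm.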

Assay [3] can be described thus: qHTS assay to identify small molecule agonists of the hypoxia (HIF-1) signaling pathway (AID 1224846; active = well fitted activation curve with a large enough effect in the signal ratio in the repeat runs, not every such curve was filed as active; the % refers to the signal ratio; also: % is scaled to controls: 0 for no effect and ±100 for the full control effect). In outline: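 Compounds added to ME-180 cells carrying hypoxia-response-element beta-lactamase reporter (0.5% dialyzed FBS, 5 h preplating), 17 h at 37C; agonist activity detected by CCF4-AM B/G FRET read-out.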
A short description of assay [4]: qHTS assay to identify small molecule agonists of H2AX - cell viability counter screen (AID 1224847; calls by dose curve; also: top concentration of the series differs between compounds; % is scaled to controls: 0 for no effect and ±100 for the full control effect; nearly all actives have a fitted effect of over 30% in size). The method, boiled down:
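Cytotoxicity counter screen in wild-type CHO-K1 cells: a 3 hr compound treatment at 37C across 15 concentrations, followed by CellTiter-Glo luminescence to gauge viable cells.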

Assay [5] can be described thus: qHTS RealTime-Glo MT Cell Viability Assay in HepG2 cells - 24 hour (AID 1224867). Also: nearly all actives have a fitted effect of over 50% in size. Also: potency is read from the fitted curve at half-maximal effect. In outline: (§1)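 HepG2 cells were seeded at 600 cells/well together with NanoLuc luciferase and a cell-permeant prosubstrate, preincubated 5 h at 37 C/5% CO2, then pin-dosed with compounds in DMSO. Nonlytic luminescence from viable cells was read at each time point.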
The nature of assay [6]: A CellTox Green Cytotoxicity Assay to monitor cytotoxicity in HEK293 cells - 0 hour (AID 1224869). Also: % is scaled to controls: 0 for no effect and ±100 for the full control effect; nearly all actives have a fitted effect of over 50% in size. In outline: (§2)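 Fluorescence from a DNA-binding dye excluded by viable cells was measured repeatedly in the same HEK293 wells (600 cells/well) during continuous compound exposure at 37 C. Each assay gives one read point: 0, 8, 16, 24, 32 or 40 h.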
A short description of assay [7]: qHTS RealTime-Glo MT Cell Viability Assay in HepG2 cells - 40 hour (AID 1224870). Also: nearly all actives have a fitted effect of over 50% in size. Also: potency is read from the fitted curve at half-maximal effect. In outline: (§3)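 HepG2 cells mixed with RealTime-Glo MT reagents (NanoLuc plus cell-permeant prosubstrate) were seeded at 600 cells/well, incubated 5 h at 37 C/5% CO2, then pinned with compounds in DMSO; nonlytic luminescence tracked viability during 40 h treatment.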
A short description of assay [8]: A CellTox Green Cytotoxicity Assay to monitor cytotoxicity in HEK293 cells - 40 hour (AID 1224871). Also: nearly all actives have a fitted effect of over 45% in size. Also: potency is read from the fitted curve at half-maximal effect. In outline:
as §2

Assay [9] can be described thus: qHTS RealTime-Glo MT Cell Viability Assay in HepG2 cells - 8 hour (AID 1224873). Also: nearly all actives have a fitted effect of over 55% in size. Also: potency is read from the fitted curve at half-maximal effect. The method, boiled down: as §3
Assay [10] in a line: qHTS RealTime-Glo MT Cell Viability Assay in HEK293 cells - 40 hour (AID 1224874). Also: nearly all actives have a fitted effect of over 50% in size. Also: potency is read from the fitted curve at half-maximal effect. As to max response: % is scaled to controls: 0 for no effect and ±100 for the full control effect. Particulars: RealTime-Glo luminescence; max response: stronger effect = lower value. In outline:
(§4)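 Luminescence, which tracks viable cell number through reduction of the prosubstrate to a NanoLuc substrate, was read over continuous 37 C culture. Cells (600/well) were premixed with reagent and rested 5 h before 23 nL of compound in DMSO was pinned.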

Assay [11] in a line: A CellTox Green Cytotoxicity Assay to monitor cytotoxicity in HEK293 cells - 24 hour (AID 1224875). Also: % is scaled to controls: 0 for no effect and ±100 for the full control effect; nearly all actives have a fitted effect of over 45% in size. The method, boiled down: as §2
Assay [12] in a line: A CellTox Green Cytotoxicity Assay to monitor cytotoxicity in HepG2 cells - 16 hour (AID 1224876). Also: nearly all actives have a fitted effect of over 45% in size. Also: potency is read from the fitted curve at half-maximal effect. The method, boiled down: (§5)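 Real-time cytotoxicity: fluorescence of a cell-impermeant cyanine dye binding DNA of dead HepG2 cells, measured repeatedly (0–40 h) during compound exposure at 37 C. Cells seeded 600/well with reagent, dosed after 5 h.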
Assay [13] can be described thus: qHTS RealTime-Glo MT Cell Viability Assay in HepG2 cells - 32 hour (AID 1224877). Also: nearly all actives have a fitted effect of over 55% in size. Also: potency is read from the fitted curve at half-maximal effect. The method, boiled down:
as §1

A short description of assay [14]: A CellTox Green Cytotoxicity Assay to monitor cytotoxicity in HepG2 cells - 24 hour (AID 1224878). Also: nearly all actives have a fitted effect of over 45% in size. Also: potency is read from the fitted curve at half-maximal effect. As to Cytotoxicity: % is scaled to controls: 0 for no effect and ±100 for the full control effect. In outline: as §5
A short description of assay [15]: A CellTox Green Cytotoxicity Assay to monitor cytotoxicity in HepG2 cells - 40 hour (AID 1224879). Also: nearly all actives have a fitted effect of over 40% in size. Also: potency is read from the fitted curve at half-maximal effect. The method, boiled down:
as §5

Assay [16] in a line: qHTS RealTime-Glo MT Cell Viability Assay in HEK293 cells - 0 hour (AID 1224880). In outline:
as §4

The nature of assay [17]: qHTS assay to identify small molecule antagonists of the estrogen related receptor (ERR) signaling pathway from Tox21 library (AID 1224848). In outline: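 First, 2,000 ERR cells per well were plated and held 6 h at 37 C/5% CO2. Next, compounds in DMSO were pinned in and left 18 h at 37 C. Finally, ONE-Glo was added and luminescence read after 30 min at room temperature.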

A short description of assay [18]: qHTS assay to identify small molecule agonists of the estrogen related receptor (ERR) signaling pathway from Tox21 library (AID 1224849; calls by dose curve; also: % is scaled to controls: 0 for no effect and ±100 for the full control effect; nearly all actives have a fitted effect of over 15% in size). Particulars: ERR reporter cell line, ONE-Glo luciferase, 18 h; at 92.4 µM (top of the series). The method, boiled down:
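Luminescent agonist read-out (One-Glo, 30-minute room-temperature incubation) following 18-hour compound treatment at 37 C of the ERR cell line, which had been plated 6 hours before dosing.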

Assay [19] in a line: qHTS RealTime-Glo MT Cell Viability Assay in HEK293 cells - 32 hour (AID 1224868). Also: nearly all actives have a fitted effect of over 50% in size. Also: potency is read from the fitted curve at half-maximal effect. In outline: (§6)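 HEK293 cells were seeded at 600 cells/well together with NanoLuc luciferase and cell-permeant prosubstrate, preincubated 5 h at 37 C/5% CO2, then given compound in DMSO by pintool. Luminescence from viable-cell prosubstrate reduction was read repeatedly over 40 h.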
A short description of assay [20]: qHTS RealTime-Glo MT Cell Viability Assay in HEK293 cells - 16 hour (AID 1224872). The method, boiled down:
as §6

The results in this text go back to PubChem BioAssay (Tox21).

Several values for one entry are separate records, joined by “and”; a condition that tells them apart may be missing. Equal values may be shown once. Records with an inconclusive call do not appear. Some structures have more than one record in an assay (separate samples or runs), and their calls can disagree. Activity calls are given as the source filed them. Unless noted, calls follow the shape of the dose curve; as a rule, active = well fitted curve in the direction sought with a large enough effect in the repeat runs; inconclusive = weak or mixed curves; inactive = no such curve, though single readings can be large; an effect the other way counts as inactive or inconclusive.

As to `C[N+](C)(C)Cc1ccccc1`, the Potency entry in assay [1], in assay [2], in [4], in assay [5], in assay [6] and in [7] was “inactive” each time. Also, the Potency entry in assay [8], in assay [9], in assay [11], in assay [12], in [13] and in assay [14] was “inactive” each time. Moreover, the Potency result in [15] was “inactive”. Moreover, the call in [3] and in [16] was inactive. In addition, the max response in assay [10] is 3.99% (inactive) and 18.8% (inactive) and -0.0813% (inactive).
Take `CCC[N+]1(C)CCCC1`: the Potency result in assay [1], in assay [2], in [4], in [5], in assay [6] and in assay [8] was “inactive” each time. Moreover, the Potency entry in assay [9], in [11], in assay [12], in assay [14] and in [15] was “inactive” each time. Further, the outcome in [3] and in [16] was inactive. The Potency entry in [7] is “inactive and 34.9 µM (active)”; in assay [13] it was “inactive and 49.3 µM (active)”.
Regarding `O=C(O)CCl`, the Potency entry in assay [1], in [2], in assay [17], in assay [5], in assay [6] and in assay [7] was “inactive” throughout. Also, the Potency entry in assay [8], in assay [9], in assay [11], in assay [12], in [13] and in assay [14] was “inactive” each time. In addition, the Potency result in [15] was “inactive”. The molecule was classed as inactive in assay [3] and in [16]. Also, the activity change, positive = activation in assay [18] is 5.04% (inactive) and -0.191% (inactive) and -5.49% (inactive).
As for `CCCCCCCCCCCCCC[P+](CCCCCC)(CCCCCC)CCCCCC`, the Potency in assay [1] was 11 µM (active) and 17.5 µM (active) and inactive; in [5], 9.82 µM (active) and 19.7 µM (active) and inactive; in assay [19], 3.91 µM (active) and 2.47 µM (active) and 1.95 µM (active); in [7], 11 µM (active) and 22.1 µM (active) and inactive; in [8], 13.9 µM (active) and 19.7 µM (active); in assay [9] it was 17.5 µM (active) and 19.7 µM (active) and inactive. Also, the Potency was 12.4 µM (active) and 22.1 µM (active) and inactive in assay [12]; 11 µM (active) and 19.7 µM (active) and inactive in assay [13]; 11 µM (active) and 17.5 µM (active) and inactive in [14]; 12.4 µM (active) and 17.5 µM (active) and 48.9 µM (active) in [15]. The Potency result in assay [2] and in [6] was “inactive” each time. For the same molecule, the molecule was called inactive in assay [3] and in assay [16].
Regarding `C=CCOC(Cn1ccnc1)c1ccc(Cl)cc1Cl` (stereo not drawn), the Potency was 39 µM (active) and inactive in assay [1]; 55.1 µM (active) and inactive in [8]; 43.8 µM (active) in assay [20]; 17.4 µM (active) and 38.9 µM (active) in assay [10]; 49.1 µM (active) in [14]; 49.1 µM (active) in assay [15]. The Potency result in assay [5], in assay [6], in assay [7], in [9], in assay [12] and in assay [13] was “inactive” throughout. Besides, the molecule was classed as inactive in assay [16].
Take `Nc1ccc(Cl)cc1`: the Potency entry in assay [1], in [2], in assay [5], in assay [19], in [6] and in assay [7] was “inactive” throughout. Besides, the Potency result in [8], in [9], in assay [11], in assay [12], in assay [13] and in assay [14] was “inactive” throughout. Besides, the Potency result in [15] is “inactive”. Further, the call in assay [3] and in [16] was inactive.
Regarding `O=C(O)COc1ccc(Cl)cc1Cl`, the Potency result in assay [1], in assay [2], in assay [5], in assay [6], in assay [7] and in assay [8] was “inactive” throughout. In addition, the Potency entry in [9], in assay [11], in assay [12], in [13], in assay [14] and in assay [15] was “inactive” in each case. The call in assay [3] and in assay [16] was inactive.
